How the values were obtained:
Experiment in all cases: log2 ratio of Biotin-Ahx-Ub-VS probe labelling (fragment/DMSO); higher = less target engagement (more negative = stronger competition), active = hit call of the paper (q ≤ 0.05, log2 ratio ≤ -1)
Conditions in all cases: compound concentration: 200 uM; treatment time: 3 h
USP34 = USP34 (UniProt Q70CQ2)
Procedure, shortened: (§1)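 HEK293T lysate (495 µg per sample, in Tris/CHAPS/IGEPAL buffer with protease inhibitors) was treated in triplicate with fragment at 200 µM or with DMSO for 3 h. It was then treated with Biotin-Ahx-Ub-VS (0.5 µM final) for 1 h. Labelled DUBs were NeutrAvidin-enriched, digested with LysC and trypsin, and run by diaPASEF LC-MS/MS. Spectronaut label-free quantities were global-median-normalised. Values are average log2 ratios fragment/DMSO by unpaired t-test, using proteins with ≥2 unique peptides.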

USP36 = molecular target: T1, USP36 (UniProt Q9P275)
T1 sequence (whole entry): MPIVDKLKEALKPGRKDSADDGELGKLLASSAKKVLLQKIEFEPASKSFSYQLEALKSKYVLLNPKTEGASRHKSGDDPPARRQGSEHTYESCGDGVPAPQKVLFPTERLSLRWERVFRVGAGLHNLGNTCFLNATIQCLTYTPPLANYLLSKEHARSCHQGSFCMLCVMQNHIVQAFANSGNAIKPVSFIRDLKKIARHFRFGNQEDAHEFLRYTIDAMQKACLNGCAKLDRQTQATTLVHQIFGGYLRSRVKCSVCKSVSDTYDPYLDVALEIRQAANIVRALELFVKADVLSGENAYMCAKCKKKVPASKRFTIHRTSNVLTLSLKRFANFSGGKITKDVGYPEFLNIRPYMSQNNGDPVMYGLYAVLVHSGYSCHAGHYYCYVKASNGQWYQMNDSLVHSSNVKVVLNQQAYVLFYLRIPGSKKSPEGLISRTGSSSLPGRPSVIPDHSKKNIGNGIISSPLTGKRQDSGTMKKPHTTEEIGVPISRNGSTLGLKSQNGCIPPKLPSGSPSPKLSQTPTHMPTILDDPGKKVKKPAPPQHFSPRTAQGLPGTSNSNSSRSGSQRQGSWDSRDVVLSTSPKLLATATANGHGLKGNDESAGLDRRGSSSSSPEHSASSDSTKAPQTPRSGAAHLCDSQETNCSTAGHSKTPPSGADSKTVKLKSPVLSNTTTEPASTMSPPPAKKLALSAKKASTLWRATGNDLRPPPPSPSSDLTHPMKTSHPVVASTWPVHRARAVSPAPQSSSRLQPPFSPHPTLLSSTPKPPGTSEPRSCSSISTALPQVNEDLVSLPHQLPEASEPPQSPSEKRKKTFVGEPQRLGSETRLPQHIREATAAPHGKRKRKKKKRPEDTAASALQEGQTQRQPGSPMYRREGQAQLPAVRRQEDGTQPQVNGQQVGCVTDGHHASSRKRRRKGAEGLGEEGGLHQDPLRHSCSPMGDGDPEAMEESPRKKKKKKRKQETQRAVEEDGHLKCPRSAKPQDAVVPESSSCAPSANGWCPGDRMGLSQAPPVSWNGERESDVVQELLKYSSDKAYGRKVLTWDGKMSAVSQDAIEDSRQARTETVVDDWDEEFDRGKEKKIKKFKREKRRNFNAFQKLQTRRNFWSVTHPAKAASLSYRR
Procedure, shortened: as §1

USP38 = molecular target: T2, USP38 (UniProt Q8NB14)
T2 sequence (whole entry): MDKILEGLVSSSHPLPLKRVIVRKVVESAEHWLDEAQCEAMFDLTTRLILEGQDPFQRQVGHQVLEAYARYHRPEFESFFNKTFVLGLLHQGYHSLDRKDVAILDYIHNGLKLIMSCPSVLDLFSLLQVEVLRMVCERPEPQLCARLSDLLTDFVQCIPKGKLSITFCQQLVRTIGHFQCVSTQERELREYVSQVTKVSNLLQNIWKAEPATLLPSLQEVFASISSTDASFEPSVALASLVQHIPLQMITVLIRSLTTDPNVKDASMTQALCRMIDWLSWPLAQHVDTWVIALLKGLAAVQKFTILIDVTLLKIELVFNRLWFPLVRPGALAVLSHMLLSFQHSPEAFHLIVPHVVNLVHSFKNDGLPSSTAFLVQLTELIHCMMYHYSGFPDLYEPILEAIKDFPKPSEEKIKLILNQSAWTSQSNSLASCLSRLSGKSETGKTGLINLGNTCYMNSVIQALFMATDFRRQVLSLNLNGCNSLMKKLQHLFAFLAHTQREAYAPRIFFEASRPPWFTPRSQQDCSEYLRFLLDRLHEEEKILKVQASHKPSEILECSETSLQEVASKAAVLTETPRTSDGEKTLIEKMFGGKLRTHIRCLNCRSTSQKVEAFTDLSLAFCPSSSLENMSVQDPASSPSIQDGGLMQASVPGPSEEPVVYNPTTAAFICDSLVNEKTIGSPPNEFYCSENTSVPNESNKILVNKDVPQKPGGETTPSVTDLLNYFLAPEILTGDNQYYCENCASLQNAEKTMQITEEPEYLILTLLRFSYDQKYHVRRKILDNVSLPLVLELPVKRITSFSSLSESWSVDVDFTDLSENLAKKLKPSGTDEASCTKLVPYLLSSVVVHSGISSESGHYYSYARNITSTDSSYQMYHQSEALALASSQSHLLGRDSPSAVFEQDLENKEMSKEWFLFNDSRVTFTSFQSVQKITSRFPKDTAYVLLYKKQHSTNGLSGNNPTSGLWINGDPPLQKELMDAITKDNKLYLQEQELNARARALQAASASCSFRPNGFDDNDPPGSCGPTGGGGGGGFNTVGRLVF
Procedure, shortened: as §1

USP39 = molecular target: T3, USP39 (UniProt Q53GS9)
T3 sequence (whole entry): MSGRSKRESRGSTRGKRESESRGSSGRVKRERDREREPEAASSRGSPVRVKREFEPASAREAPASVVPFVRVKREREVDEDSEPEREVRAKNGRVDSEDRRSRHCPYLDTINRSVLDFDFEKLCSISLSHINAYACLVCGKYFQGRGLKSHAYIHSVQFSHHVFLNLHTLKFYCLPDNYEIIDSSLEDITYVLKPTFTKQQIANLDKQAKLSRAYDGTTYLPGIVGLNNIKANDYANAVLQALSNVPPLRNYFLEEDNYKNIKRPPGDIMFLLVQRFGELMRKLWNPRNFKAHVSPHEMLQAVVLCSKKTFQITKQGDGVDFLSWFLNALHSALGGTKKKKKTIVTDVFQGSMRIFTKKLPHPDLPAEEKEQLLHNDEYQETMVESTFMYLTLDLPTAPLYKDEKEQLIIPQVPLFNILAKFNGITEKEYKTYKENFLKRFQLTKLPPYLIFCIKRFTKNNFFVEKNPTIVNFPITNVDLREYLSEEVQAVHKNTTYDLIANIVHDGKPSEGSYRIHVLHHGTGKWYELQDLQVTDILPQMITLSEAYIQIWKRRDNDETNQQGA
Procedure, shortened: as §1

USP4 = molecular target: T4, USP4 (UniProt Q13107)
T4 sequence (whole entry): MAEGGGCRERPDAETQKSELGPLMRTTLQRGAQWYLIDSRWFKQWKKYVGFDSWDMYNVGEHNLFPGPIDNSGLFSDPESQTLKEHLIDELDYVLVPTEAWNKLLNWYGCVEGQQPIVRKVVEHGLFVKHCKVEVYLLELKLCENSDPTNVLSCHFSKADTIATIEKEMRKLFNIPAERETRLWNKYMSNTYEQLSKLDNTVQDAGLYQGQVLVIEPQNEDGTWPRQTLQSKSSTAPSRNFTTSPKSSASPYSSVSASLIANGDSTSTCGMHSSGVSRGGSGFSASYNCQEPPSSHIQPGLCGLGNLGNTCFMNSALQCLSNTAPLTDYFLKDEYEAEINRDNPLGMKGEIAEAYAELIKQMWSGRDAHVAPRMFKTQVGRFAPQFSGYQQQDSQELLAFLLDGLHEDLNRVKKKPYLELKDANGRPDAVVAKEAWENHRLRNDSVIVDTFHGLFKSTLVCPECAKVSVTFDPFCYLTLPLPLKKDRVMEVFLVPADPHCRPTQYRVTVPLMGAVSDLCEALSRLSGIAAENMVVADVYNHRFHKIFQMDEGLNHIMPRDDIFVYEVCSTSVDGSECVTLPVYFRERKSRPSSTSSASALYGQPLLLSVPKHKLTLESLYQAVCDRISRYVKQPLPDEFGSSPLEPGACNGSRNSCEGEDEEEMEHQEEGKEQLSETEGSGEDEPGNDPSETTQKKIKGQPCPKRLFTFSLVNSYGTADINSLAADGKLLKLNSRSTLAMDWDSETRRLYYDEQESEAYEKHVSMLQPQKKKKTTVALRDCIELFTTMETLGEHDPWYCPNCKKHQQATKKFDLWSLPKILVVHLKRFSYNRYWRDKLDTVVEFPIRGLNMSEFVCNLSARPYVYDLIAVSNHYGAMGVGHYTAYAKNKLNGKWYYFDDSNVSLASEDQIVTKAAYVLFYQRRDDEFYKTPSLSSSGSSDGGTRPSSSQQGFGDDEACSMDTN
Procedure, shortened: as §1

Measured: log2 ratio of Biotin-Ahx-Ub-VS probe labelling

USP34, sequence (Q70CQ2 whole entry, the tested form may be a part): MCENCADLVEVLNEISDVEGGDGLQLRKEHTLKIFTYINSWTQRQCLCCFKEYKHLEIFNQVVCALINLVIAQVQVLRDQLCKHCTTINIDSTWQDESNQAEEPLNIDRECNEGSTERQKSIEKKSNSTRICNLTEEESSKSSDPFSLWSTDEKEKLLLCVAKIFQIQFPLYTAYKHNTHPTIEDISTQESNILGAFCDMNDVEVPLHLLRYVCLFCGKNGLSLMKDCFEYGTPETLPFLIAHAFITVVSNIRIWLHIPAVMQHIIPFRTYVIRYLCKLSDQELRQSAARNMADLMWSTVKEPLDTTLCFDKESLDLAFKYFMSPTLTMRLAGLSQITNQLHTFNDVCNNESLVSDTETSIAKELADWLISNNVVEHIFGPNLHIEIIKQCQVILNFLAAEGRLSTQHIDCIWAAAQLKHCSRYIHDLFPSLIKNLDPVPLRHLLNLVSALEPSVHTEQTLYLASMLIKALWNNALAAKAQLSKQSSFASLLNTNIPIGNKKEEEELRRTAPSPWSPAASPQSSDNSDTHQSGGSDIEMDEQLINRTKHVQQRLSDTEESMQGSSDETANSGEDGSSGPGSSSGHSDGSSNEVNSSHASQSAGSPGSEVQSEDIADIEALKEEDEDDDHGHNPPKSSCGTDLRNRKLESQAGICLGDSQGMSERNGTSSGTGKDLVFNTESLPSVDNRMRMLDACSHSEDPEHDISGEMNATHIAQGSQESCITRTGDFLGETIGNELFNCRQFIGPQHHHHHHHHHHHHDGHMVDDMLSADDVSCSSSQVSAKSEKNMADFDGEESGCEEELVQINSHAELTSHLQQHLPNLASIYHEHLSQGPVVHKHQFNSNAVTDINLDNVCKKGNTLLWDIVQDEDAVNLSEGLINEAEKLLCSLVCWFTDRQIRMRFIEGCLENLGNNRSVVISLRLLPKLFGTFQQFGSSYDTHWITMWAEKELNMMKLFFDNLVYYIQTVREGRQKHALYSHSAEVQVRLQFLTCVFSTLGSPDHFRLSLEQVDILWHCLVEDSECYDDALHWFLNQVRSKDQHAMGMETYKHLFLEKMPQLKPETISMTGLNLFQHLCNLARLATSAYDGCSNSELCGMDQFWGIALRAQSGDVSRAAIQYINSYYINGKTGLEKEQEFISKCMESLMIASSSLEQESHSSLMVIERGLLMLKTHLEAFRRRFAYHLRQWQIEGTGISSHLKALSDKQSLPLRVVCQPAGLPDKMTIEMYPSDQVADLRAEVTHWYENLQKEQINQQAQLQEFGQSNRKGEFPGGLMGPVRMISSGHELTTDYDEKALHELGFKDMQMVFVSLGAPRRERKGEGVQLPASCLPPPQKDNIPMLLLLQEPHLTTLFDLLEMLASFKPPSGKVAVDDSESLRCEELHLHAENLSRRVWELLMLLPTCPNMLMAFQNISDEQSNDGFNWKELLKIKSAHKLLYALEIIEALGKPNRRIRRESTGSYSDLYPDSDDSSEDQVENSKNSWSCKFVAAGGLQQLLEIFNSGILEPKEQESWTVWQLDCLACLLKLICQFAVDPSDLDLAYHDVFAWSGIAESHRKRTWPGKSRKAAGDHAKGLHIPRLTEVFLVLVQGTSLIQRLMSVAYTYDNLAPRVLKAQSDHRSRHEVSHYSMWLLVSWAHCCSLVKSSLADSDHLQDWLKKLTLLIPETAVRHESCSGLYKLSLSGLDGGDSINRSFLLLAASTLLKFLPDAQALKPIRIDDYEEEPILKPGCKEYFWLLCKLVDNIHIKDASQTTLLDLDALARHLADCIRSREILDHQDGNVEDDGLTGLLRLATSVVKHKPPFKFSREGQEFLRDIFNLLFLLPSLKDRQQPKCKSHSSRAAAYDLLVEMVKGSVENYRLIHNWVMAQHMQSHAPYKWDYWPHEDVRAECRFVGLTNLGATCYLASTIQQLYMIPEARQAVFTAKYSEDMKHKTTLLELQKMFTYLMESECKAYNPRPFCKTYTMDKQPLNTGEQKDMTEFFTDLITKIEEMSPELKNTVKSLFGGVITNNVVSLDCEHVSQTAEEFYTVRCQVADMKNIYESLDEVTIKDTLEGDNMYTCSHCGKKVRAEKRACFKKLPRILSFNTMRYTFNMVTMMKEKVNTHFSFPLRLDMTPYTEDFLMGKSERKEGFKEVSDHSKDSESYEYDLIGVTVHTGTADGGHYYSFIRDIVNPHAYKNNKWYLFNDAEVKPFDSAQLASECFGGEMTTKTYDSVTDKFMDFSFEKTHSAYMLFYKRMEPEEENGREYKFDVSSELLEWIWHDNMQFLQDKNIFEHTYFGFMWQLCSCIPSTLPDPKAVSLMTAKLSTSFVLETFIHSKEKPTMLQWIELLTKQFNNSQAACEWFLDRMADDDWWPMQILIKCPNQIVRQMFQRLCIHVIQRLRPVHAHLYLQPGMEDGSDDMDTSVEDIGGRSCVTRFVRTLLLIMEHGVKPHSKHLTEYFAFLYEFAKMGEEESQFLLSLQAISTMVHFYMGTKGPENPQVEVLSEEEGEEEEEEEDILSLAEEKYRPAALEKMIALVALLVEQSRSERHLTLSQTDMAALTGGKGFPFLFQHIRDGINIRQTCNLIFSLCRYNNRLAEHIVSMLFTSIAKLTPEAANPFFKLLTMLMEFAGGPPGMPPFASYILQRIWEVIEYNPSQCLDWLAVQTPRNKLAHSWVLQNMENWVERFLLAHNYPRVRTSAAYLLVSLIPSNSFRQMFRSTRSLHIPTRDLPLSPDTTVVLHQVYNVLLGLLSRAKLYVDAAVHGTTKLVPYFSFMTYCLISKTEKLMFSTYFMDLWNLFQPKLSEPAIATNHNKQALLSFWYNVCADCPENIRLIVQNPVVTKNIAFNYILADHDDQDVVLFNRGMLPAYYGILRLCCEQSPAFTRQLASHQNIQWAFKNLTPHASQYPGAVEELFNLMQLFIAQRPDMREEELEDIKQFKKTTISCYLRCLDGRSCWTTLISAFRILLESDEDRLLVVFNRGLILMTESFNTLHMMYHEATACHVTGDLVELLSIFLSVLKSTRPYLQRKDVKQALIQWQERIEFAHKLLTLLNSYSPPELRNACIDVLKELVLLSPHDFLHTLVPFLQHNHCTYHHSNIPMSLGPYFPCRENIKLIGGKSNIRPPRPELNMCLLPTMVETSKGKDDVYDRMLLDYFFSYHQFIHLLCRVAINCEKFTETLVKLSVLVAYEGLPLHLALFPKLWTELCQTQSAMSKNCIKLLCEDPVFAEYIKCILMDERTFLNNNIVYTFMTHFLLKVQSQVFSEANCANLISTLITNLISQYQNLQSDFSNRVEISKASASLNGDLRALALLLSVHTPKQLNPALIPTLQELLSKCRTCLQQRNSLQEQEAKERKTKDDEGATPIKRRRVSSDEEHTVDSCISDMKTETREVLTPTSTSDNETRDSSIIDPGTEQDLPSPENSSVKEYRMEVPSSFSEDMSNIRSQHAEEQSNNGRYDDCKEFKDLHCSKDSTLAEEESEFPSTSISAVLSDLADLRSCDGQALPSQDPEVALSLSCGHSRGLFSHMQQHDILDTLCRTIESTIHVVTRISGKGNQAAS

Cc1nnc(C(NC(=O)CCl)c2ccccc2)n1C (stereo not given)
inactive: USP34 0.334 | USP36 0.114 | USP38 0.538 | USP39 0.132 | USP4 0.55
